In ChEMBL document CHEMBL3988442, “University of Dundee, Small-Polar-MMV Screening Library” (2021):
About 13,000 (27%) of roughly 48,000 compounds showed an effect of 50% or more. The list shows a part of the results.

The molecules below were run on Wolbachia pipientis (assay: Anti-Wolbachia Cell-Based Screen). Conditions: 5 µM.
Assay type: functional
Parameters: scale not given: in the data most compounds retested in dose-response had high values

SMILES	Percent Effect
CN1N=C(C(=O)N(Cc2ccco2)C2CCCC2)CCC1=O	120.9%
CCN(C(=O)CNc1cc(C)c(F)cc1C(N)=O)C1CC1	-0.2217%
O=C(CC1CC1)N1Cc2nccn2CC(Cn2ncccc2=O)C1 (stereo not drawn)	90.4%
Cc1c[nH]c(CN2CCOC(c3ccc(Cl)c(Cl)c3)C2)c(C)c1=O (stereo not drawn)	94.99%
Cc1cnn(CC2CCCCN2C(=O)Cc2c(C)noc2Cl)c1 (stereo not drawn)	116.9%
CCn1nc(C(C)C)cc1C(=O)NCC1CCCN(c2ccccn2)C1 (stereo not drawn)	125%
COc1c(C2CCCN2C(=O)c2ccnn2C)c(C)nn1C (stereo not drawn)	-14.45%
Cc1cc(C2CCCN2Cc2cc(-c3ccco3)on2)on1 (stereo not drawn)	-89.63%
CC(C)Cc1ncc2c(n1)CN(c1nc(N(C)C)nc3c1CCCC3)C2	27.68%
O=C(O)C(F)(F)F.c1cc(CN2CCC3(CCOCC3COCC3CC3)CC2)co1 (stereo not drawn)	-40.89%
CCOc1ncccc1C(=O)N1CC=C(c2ccc(O)cc2)CC1	32.78%
CC(O)CN1CCC(CN(C)Cc2ccc(C#N)cc2)CC1 (stereo not drawn)	-6.641%
c1ccc(CCN2CCCC2c2cncc(Nc3nncs3)n2)cc1 (stereo not drawn)	77.51%
CC(C)N1CC[C@H]2[C@H](C[C@@H](Cn3cncn3)N2c2nccs2)C1.O=C(O)C(F)(F)F.O=C(O)C(F)(F)F	110.1%
c1cnc(NCC2Cn3nnc(-c4ccsc4)c3CO2)nc1 (stereo not drawn)	-8.794%
O[C@H]1[C@H](NCCc2ccccn2)c2ccccc2C12CCNCC2	4.411%
COc1ccccc1C(C)CC(=O)N1CCCS1(=O)=O (stereo not drawn)	-3.86%
O=C(OCc1ccccc1)c1cccc(NC(=O)C2COCCO2)c1 (stereo not drawn)	-10.37%
CCSc1cc(C(=O)N(Cc2cnn(C)c2)C(C)C)ccn1	-10.41%
Cc1csc(Nc2cc(C3CN(c4ccncn4)C3)nc(C)n2)n1	120.5%
C[C@]1(O)CCN(Cc2cncs2)C[C@@H]1Oc1cccc(F)c1	4.149%
COCc1ccccc1NC(=O)NC(C)c1ccc(C)o1 (stereo not drawn)	-2.277%
CC(C)Cc1nc(OCC(N)=O)c(C#N)c2c1CCC2	34.66%
FC(F)Sc1ccc(NCc2nnc(C3CC3)o2)cc1	-0.3922%
COC(=O)c1ccc(NC(=O)CCc2ccncc2)c(C)c1	-3.514%
COc1ccc(C(O)CN2CC(n3cc(C)cn3)C2)cc1 (stereo not drawn)	-26.31%
O=C(O)C(F)(F)F.O=C(c1ccsc1)N1CCc2onc(COc3ccccn3)c2C1	-81.7%

SMILES	Percent Effect
CC(NC(=O)NCc1ccccn1)c1ccc2c(c1)CCC(=O)N2 (stereo not drawn)	101%
CC(=O)Nc1nc(CN2CCOC(Cn3nc(C)cc3C)C2)cs1 (stereo not drawn)	94.09%
CCc1nnc(N2C[C@@H](NC(C)=O)[C@H](c3ccc(C)o3)C2)s1	0.4936%
COCCN1CCc2cc(C(=O)N(C)C)c(NCC3CC3)nc2CC1.O=C(O)C(F)(F)F.O=C(O)C(F)(F)F	1.501%
O=C(NC1CC1)c1cn(C2CCN(c3cc(C4CC4)ncn3)CC2)nn1	-15.81%
O=C(CCNC(=O)C1=Cc2ccccc2OC1)Nc1cccnc1	-5.743%
Cc1noc(C)c1CCC(=O)NCCc1cccs1	18.14%
COCc1cc(N2CCN(Cc3ccncc3)CC2)n2nccc2n1	2.178%
O=C(O)C(F)(F)F.O=C1NCC[C@]12CN(Cc1nccs1)C[C@H]2c1ccccc1	-4.824%
COc1cc(N2CCC3(CCCN3Cc3cnn(C)c3)CC2)ncn1.O=C(O)C(F)(F)F	0.3231%
Cn1ncc2c1CCCC2NCc1ccc(Cl)s1 (stereo not drawn)	-1.294%
O=C(Nc1ccc2c(c1)OCO2)N1CCN(CCn2cccn2)CC1	14.77%
CCCNC(=O)COc1cc(C)c2c(C)nn(-c3ccc(C)cc3)c2n1	109.7%
CC(C)OCCC(=O)Nc1cc(C(=O)N(C)C(C)C)ccc1Cl	-18.48%
O=C(CCc1ccccc1Br)NCC(=O)NCc1ccccc1	2.467%
CC(C)c1nnc(NCc2ccsc2)o1	-7.753%
CCC(O)CN1CCN(C(=O)c2ccnc(N(C)C)c2)CC1 (stereo not drawn)	-16.43%
CN1CCC(N(Cc2ccco2)S(=O)(=O)c2ccc(Cl)cc2)CC1	18.55%
O=C(NCCc1nnc2n1CCC2)NCC1(c2ccccc2F)CC1	109%
CCNC(=O)[C@@H]1C[C@H](N)CN1c1cc(C(F)(F)F)nc(N(C)C)n1	-10.07%
O=C(Nc1cccc(C(F)F)c1)N[C@@H]1C=C[C@H](CO)C1	-9.569%
Cn1nc(CNC(=O)C2CCC2)cc1C1CC1	172.6%
O=C(c1ccoc1)N1CCC(NCc2ccccc2-n2ccnc2)CC1	2.985%
COc1cccc(CC(=O)N2CC[C@@H](OC)[C@@H]2Cc2cccnc2)c1.O=C(O)C(F)(F)F	137.5%
Fc1cccc(CCN(c2ccc3nnnn3n2)C2CC2)c1	-14.94%
CC(C)(C)C(=O)NCCNc1cc(N2CCCC2)ncn1	-0.9567%
